Screens as filed in PubChem.
Shown is part of a subset that was picked to be rich in hits.
Tgondii IFNg = blocks Toxoplasma gondii growth in the presence of IFN-gamma; actives 3.8% (n = 69,000); Toxoplasma gondii growth in IFN-gamma-treated host cells; hits give low values; activity change, negative = inhibition, % (no concentration beside the values); in the data active means activity change below about -70%, passing the limit was not always enough;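 further: host cells are HeLa cells infected with Toxoplasma gondii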
A number is an active result; i = inactive; ! = not active in a repeat.

SMILES	Tgondii IFNg
COc1ccc(NC(=O)c2cc3cccnc3n(Cc3ccc(Cl)cc3)c2=O)cc1OC	i
COc1ccccc1CCNC(=O)c1cc2cccnc2n(Cc2ccc(Cl)cc2)c1=O	i
C=C1CCC2(O)C3Cc4ccc(O)c5c4C2(CCN3CC2CC2)C1O5 (stereo not drawn)	i
CC(C)(C)NC(=O)c1cc2cccnc2n(Cc2ccc(F)cc2)c1=O	i
CC(NC(=O)c1cc2cccnc2n(Cc2ccc(F)cc2)c1=O)c1ccccc1 (stereo not drawn)	-115.3
Cc1nnc2ccc(-c3cccc(C(F)(F)F)c3)nn12	-80.0
Clc1ccc(COC(Cn2ccnc2)c2ccc(Cl)cc2Cl)cc1 (stereo not drawn)	-74.7!
CO[C@H]1CCC(O[C@H]2CC([C@]3(C)CC[C@]4(C[C@H](O)[C@@H](C)[C@@H]([C@@H](C)/C=C(\C)C(=O)[C@H](C)C[C@H](C)C(=O)O)O4)O3)O[C@]3(O[C@@H](C4O[C@@](O)(CO)[C@H](C)C[C@@H]4C)C[C@@H]3C)[C@@H]2C)O[C@@H]1C (stereo partly drawn)	-78.2
c1ccc(Cn2ccnc2)cc1	i
COc1cc2cc(c1Cl)N(C)C(=O)C[C@H](OC(=O)C(C)C)[C@]1(C)O[C@H]1[C@H](C)[C@@H]1C[C@@](O)(NC(=O)O1)[C@H](OC)/C=C/C=C(/C)C2	-80.5
O=C(Nc1ccc(F)c(Cl)c1)c1cc2cccnc2n(Cc2ccc(F)cc2)c1=O	i
O=C(Nc1ccc(F)cc1F)c1cc2cccnc2n(Cc2ccccc2)c1=O	i
CCCCCNC(=O)c1cc2cccnc2n(Cc2ccc(F)cc2)c1=O	i
O=C1COC2(CCNCC2)c2ccccc2N1	i
CCS(=O)(=O)N1CC[C@@H]2OCCN(Cc3cccnc3)[C@@H]2C1	i
O=C(CN1CCCC2(CNC(=O)O2)C1)NCc1ccccn1 (stereo not drawn)	i
O=C(Nc1cccc(Br)c1)c1cc2cccnc2n(Cc2ccc(F)cc2)c1=O	i
CCCCCCN1CCN(c2cccc(Cl)c2)CC1	i
Cc1nn(CCNC(C)Cn2ccnc2)c(C)c1Cl (stereo not drawn)	i
CN(C)C(=O)Oc1c(-c2ccccc2)cn(Cc2ccccc2)c(=O)c1-c1ccccc1	-83.6
CC(C)N1CCN(C)C2(CCN(Cc3ccncc3)CC2)C1=O	i
CN(C)C(=O)Oc1ccc(Br)cc1C(=O)Nc1ccc(F)c(Cl)c1	-100.7
COc1ccc(CCNC(=O)c2cc3cccnc3n(Cc3ccccc3F)c2=O)cc1	i
Cc1cc(Br)ccc1NC(=O)c1cc2cccnc2n(Cc2ccccc2F)c1=O	i
CCOC[C@@H]1CCC[C@]12CN(Cc1c(C)noc1C)CCO2	i
SMILES	Tgondii IFNg
O=C(NCCc1ccccc1)c1cc2cccnc2n(Cc2ccc(F)cc2)c1=O	i
COCCNC(=O)C[C@@H]1C[C@@H]2CN(Cc3ccncc3)C[C@H]2O1	i
O=[N+]([O-])c1cc([As](=O)(O)O)ccc1O	i
O=C(NCc1ccccc1Cl)c1cc2cccnc2n(Cc2ccccc2F)c1=O	i
Cc1noc(C)c1CN1CCC2OCCCC2(COC(C)C)C1 (stereo not drawn)	i
Cn1cccc1CN1CC2(CCN(Cc3cccnc3)C2)C1	i
NS(=O)(=O)c1ccc(CCNC(=O)c2cc3cccnc3n(Cc3ccc(F)cc3)c2=O)cc1	-87.9
O=C(Nc1cccnc1)c1cc2cccnc2n(Cc2ccccc2F)c1=O	i
CCOC(=O)C1=NN(c2cccc(Cl)c2)C2c3cccc4cccc(c34)C12 (stereo not drawn)	i
O=[N+]([O-])c1ccc(O)c([N+](=O)[O-])c1	-79.4!
Cn1cccc1CN1CC2(CCN(c3ncccn3)C2)C1	i
O=C(Nc1ccccc1)c1cc2cccnc2n(Cc2ccccc2F)c1=O	i
COCC(C)NC(=O)c1cc2cccnc2n(Cc2ccc(F)cc2)c1=O (stereo not drawn)	i
C/C(=C\C(N)C(=O)O)CP(=O)(O)O (stereo not drawn)	i
O=C(NCc1cnc2ccccc2c1)C1CC2(CCNCC2)CN1 (stereo not drawn)	i
C1CCN2C(C1)N1CCCCC1N1CCCCC21 (stereo not drawn)	i
CN(C)C(=O)Oc1cc(=O)n(C)c2ccccc12	i
CN1C2C[C@H](OC(=O)[C@H](CO)c3ccccc3)C[C@@H]1[C@@H](O)C2	i
Clc1ccc(CSC(Cn2ccnc2)c2ccc(Cl)cc2Cl)cc1 (stereo not drawn)	-83.6
CC(=O)Nc1ccc(NC(=O)c2cc3cccnc3n(Cc3ccccc3)c2=O)cc1	i
Cc1cc(C)c(NC(=O)c2cc3cccnc3n(Cc3ccccc3F)c2=O)c(C)c1	-83.3
CCOc1ccc(/C=C/C(=O)C2C(=O)N(C)C3(C)CC2c2cc(Cl)ccc2O3)cc1OC (stereo not drawn)	i
CC(C)CN1CCCC2(CCN(c3ccc(C#N)cn3)C2)C1 (stereo not drawn)	i
CS(=O)(=O)N1CCOC2(COCCN(Cc3ccncc3)C2)C1 (stereo not drawn)	i
O=C(Nc1ccccc1)c1cc2cccnc2n(Cc2ccc(F)cc2)c1=O	i
N#CC(C#N)=Cc1ccc([N+](=O)[O-])c(O)c1	i
